# In PubChem BioAssay (Tox21):
# Inconclusive results are not listed. Active and inactive are the calls of the source. Calls come from the whole dose curve; as a rule, active = well fitted inhibition curve with a large enough effect in the repeat runs; inconclusive = weak or mixed curves; inactive = no such curve, though single readings can be large or run the other way.
# Target: Cytochrome P450 2C19 (Homo sapiens) (UniProt P33261)
# Assay: Cytochrome P450 Family 2 Subfamily C Member 19 (CYP2C19) small molecule antagonists: luciferase reporter qHTS assay (AID 1671197); note: nearly all actives have a fitted effect of over 65% in size
# Conditions: P450-Glo CYP2C19 enzyme, luciferin luminescence, 1 h; series mostly up to 115 µM
# Source text: National Center for Advancing Translational Sciences [NCATS]
# U.S. Environmental Protection Agency [EPA]
# National Institutes of Environmental Health Sciences [NIEHS]
# National Toxicology Program [NTP]
# U.S. Food and Drug Administration [FDA]
# Cytochrome P450 (CYP) enzymes are membrane-bound hemeproteins that play a key role in metabolism of drugs and xenobiotics. Evaluation of the effect of chemicals on CYP isozymes is useful to minimize the adverse drug reactions and toxicities in drug development process. Tox21 chemicals were tested for their effect on CYP enzyme activities by using P450-Glo (TM) screening systems (Promega Corporation, Madison, WI). These systems provide a luminescent method containing proluciferin substrates and are converted to luciferin products by CYP isozymes. The luciferin products formed are detected with a luciferin detection reagent, and the amount of light produced is proportional to CYP activity. P450-Glo (TM) CYP2C19 screening system (Catalog. No. V9880) was used to detect the compounds that interfere in CYP2C19 activity. The positive control compound used for CYP2C19 assay is ketoconazole (Sigma-Aldrich, St. Louis, MO).
# Tox21 Assay Protocol Summary:
# Two ul of enzyme-substrate mix was dispensed into medium binding white/solid 1536-well plates (Greiner Bio-One North America Inc., Monroe, NC) using a BioRaptr Flying Reagent Dispenser (FRD, Beckman Coulter, Brea, CA). Compounds dissolved in DMSO and positive control (ketoconazole) were transferred to the assay plates at 23 nl using a Pintool station (Wako, San Diego, CA). The assay plates were incubated at room temperature for 10 min. Then 2 ul of NADPH regeneration solution was added to each well of the assay plates using an FRD and incubated at 37C for 1 h. The reaction was stopped by adding 4 ul of detection reagent using an FRD and after 20 min incubation at room temperature the luminescence signal was measured using a ViewLux plate reader (Perkin Elmer, Shelton, CT). Data were expressed as relative luminescence units.
# % is set by controls: 0 for no effect and ±100 for the full control effect; potency is the fitted concentration of half-maximal effect.
# Chain of Cytochrome P450 2C19 (Homo sapiens) (P33261 whole entry, looked up): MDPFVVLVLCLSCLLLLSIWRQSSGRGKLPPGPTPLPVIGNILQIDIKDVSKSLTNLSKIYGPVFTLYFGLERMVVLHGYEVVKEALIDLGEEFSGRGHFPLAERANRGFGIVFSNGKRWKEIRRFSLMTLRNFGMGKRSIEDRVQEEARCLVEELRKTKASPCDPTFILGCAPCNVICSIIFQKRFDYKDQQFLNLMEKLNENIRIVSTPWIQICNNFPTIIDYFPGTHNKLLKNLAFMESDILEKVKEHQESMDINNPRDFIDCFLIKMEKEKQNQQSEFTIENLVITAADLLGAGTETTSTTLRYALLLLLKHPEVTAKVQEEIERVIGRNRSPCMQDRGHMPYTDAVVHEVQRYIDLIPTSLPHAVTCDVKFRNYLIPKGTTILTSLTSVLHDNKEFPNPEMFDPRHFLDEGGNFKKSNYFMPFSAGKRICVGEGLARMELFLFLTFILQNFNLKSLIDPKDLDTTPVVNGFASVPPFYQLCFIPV
SMILES,Potency,"activity change, negative = inhibition"
CCOP(=S)(NC(C)C)Oc1ccccc1C(=O)OC(C)C (stereo not given),0.2 µM (active),
Oc1cc(Cl)c(Cl)c(Cl)c1Cl,inactive,
COCCC#N,inactive,
C#CCO,inactive,
CCC[CH2][Sn]([CH2]CCC)([O]C(C)=O)[O]C(C)=O,inactive,
CC(Cc1ccccc1)N(C)Cc1ccco1 (stereo not given),7.76 µM (active),
CC1=C2C[C@H]3[C@@H](CC=C4C[C@@H](O)CC[C@@]43C)[C@@H]2CC[C@]12O[C@@H]1C[C@H](C)CN[C@H]1[C@H]2C,inactive,
OCC(Br)CBr (stereo not given),inactive,
CC#C[C@]1(O)CC[C@H]2[C@@H]3C[C@H](C)C4=CC(=O)CC[C@]4(C)[C@H]3CC[C@@]21C,9.77 µM (active),
CC(C)N(C(=O)SC/C(Cl)=C/Cl)C(C)C,3.19 µM (active),
Cc1cc(C2CC2)nc(Nc2ccccc2)n1,39.9 µM (active),
Cc1ccccc1OP(=O)(Oc1ccccc1C)Oc1ccccc1C,1.6 µM (active),
Cc1ccn2nc(S(=O)(=O)Nc3c(F)cccc3F)nc2n1,inactive,
COC(=O)c1ccccc1S(=O)(=O)NC(=O)Nc1nc(C)nc(OC)n1,35.3 µM (active),
COC(=O)C(C)N(C(=O)c1ccco1)c1c(C)cccc1C (stereo not given),11.2 µM (active),
N#CC(C#N)=NNc1cccc(Cl)c1,79.6 µM (active),
CCn1cc[n+](C)c1 (tested in a mixture with another compound),inactive,
Oc1cccc(Cl)c1Cl,80 µM (active),
CSC1=N[C@@](C)(c2ccccc2)C(=O)N1Nc1ccccc1,1.12 µM (active),
CNC(=O)/C=C(\C)OP(=O)(OC)OC,inactive,

SMILES,Potency,"activity change, negative = inhibition"
C[C@@H]1CC2=CC(=O)CC[C@@H]2[C@H]2CC[C@@]3(C)[C@@H](CC[C@]3(C)O)[C@@H]21,8.71 µM (active),
COP(=S)(OC)Oc1ccc([N+](=O)[O-])c(C)c1,0.399 µM (active),
CC(C)(C)c1ccc(OP(=O)(Oc2ccccc2)Oc2ccccc2)cc1,5.06 µM (active),
Clc1c(Cl)c(Cl)c(Cl)c(Cl)c1Cl,,17.2% [at 10.5 µM] (inactive)
C=CC(=C)C,inactive,
CCC1COC(Cn2cncn2)(c2ccc(Cl)cc2Cl)O1 (stereo not given),0.317 µM (active),
Cc1ccc([N+](=O)[O-])[c]2c1[O][Hg]2,2.19 µM (active),
ClC(Cl)C(Cl)(Cl)Cl,inactive,
Nc1ccccc1-c1ccccc1,35.4 µM (active),
ClC1(Cl)C2(Cl)C3(Cl)C4(Cl)C(Cl)(Cl)C5(Cl)C3(Cl)C1(Cl)C5(Cl)C24Cl (stereo not given),inactive,
FC(F)C(F)(F)OCC(Cn1cncn1)c1ccc(Cl)cc1Cl (stereo not given),0.0199 µM (active),
CCC(C)Br (stereo not given),inactive,
BrCC(Br)(Br)Br,inactive,
CCN1CCC2(CC1)COc1cc3c(cc12)N(C(=O)c1ccc(-c2ccc(-c4nnc(C)o4)cc2C)cc1)CC3,23.2 µM (active),
NC1CCC(CC2CCC(N)CC2)CC1 (stereo not given),inactive,
CC(=O)[O][Pb]([c]1ccccc1)([c]1ccccc1)[c]1ccccc1,8.94 µM (active),
CN1C(=O)[C@@H](NC(=O)c2cc3ccccc3[nH]2)N=C(c2ccccc2)c2ccccc21,inactive,
CO/N=C(/C1=NOCCO1)c1ccccc1Oc1ncnc(Oc2ccccc2Cl)c1F,7.96 µM (active),
NC(=O)C(Cl)Cl,inactive,
CC(=O)C(Cl)C(=O)N(C)C (stereo not given),inactive,
